# Rows were chosen to be rich in hits. Some 21% of all compounds tested hit in one or more screens of this group.
# Shiga inhibitor: A qHTS for Small Molecule Inhibitors of Shiga Toxin | Vero cells, Shiga toxin protein synthesis inhibition reporter | inhibition, % at 38.7 µM | 290,000 compounds, 9.2% hits; in the data active = inhibition mostly above about 28%, no sharp cut-off; inactive = mostly below about 43%; note: 0% is about no effect
# CHX counter: Cycloheximide Counterscreen for Small Molecule Inhibitors of Shiga Toxin; cell reporter, cycloheximide protein synthesis inhibition counterscreen; max response, %; 300,000 compounds, 12% hits; AID 2314, 2010; in the data active = max response mostly above about 13%, no sharp cut-off; inactive = mostly below about 14%; note: read at 38.3 µM for the half of the compounds with a filed dose; 0% is about no effect
# Sm TGR block: qHTS Assay for the Inhibitors of Schistosoma Mansoni Peroxiredoxins | purified TGR, DTNB reduction, TNB absorbance 405 nm | 360,000 compounds, 3% hits | Potency, µM (top dose mostly 114 µM), without a hit: at the highest dose activity change, negative = inhibition, most hits filed as inhibitors | Schistosoma mansoni thioredoxin glutathione reductase (TGR), Q962Y6; note: potency is the fitted concentration of half-maximal effect; % is set by controls: 0 for no effect and ±100 for the full control effect; nearly all actives have a fitted effect of over 60% in size
#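 Kinetic colorimetric format: TGR-catalysed, NADPH-driven DTNB reduction monitored via TNB absorbance. Enzyme dispensed at 20 nM; compound exposure 15 min at room temperature before reaction start.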
# Pf growth 96h: Primary qHTS for delayed death inhibitors of the malarial parasite plastid, 96 hour incubation; P. falciparum luciferase reporter growth, 96 h; Potency, µM (top dose mostly 28.7 µM), for the others: at the highest dose activity change, negative = inhibition, usual class: inhibitors; 320,000 compounds, 6.9% hits; note: potency is the fitted concentration of half-maximal effect; % is set by controls: 0 for no effect and ±100 for the full control effect
#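 Luminescence readout: decreased luciferase signal marks inhibited growth of reporter-expressing P. falciparum in infected red cells (2% hematocrit, 0.05% parasitemia final), exposed to compound two generations (96 h, 37 C, 5% CO2).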
# Pf growth 48h: Primary qHTS for delayed death inhibitors of the malarial parasite plastid, 48 hour incubation; P. falciparum luciferase growth in erythrocytes, 48 h; Potency, µM (top dose mostly 28.7 µM), for the others: top-dose activity change, negative = inhibition, most hits filed as inhibitors; 310,000 compounds, 5.9% hits; note: potency is the fitted concentration of half-maximal effect; % is set by controls: 0 for no effect and ±100 for the full control effect
#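 Erythrocytes infected with P. falciparum carrying an integrated firefly luciferase reporter (2% hematocrit, 0.1% parasitemia final) were exposed to compounds in RPMI 1640 with 0.5% Albumax at 37 C, 5% CO2. Growth inhibition was scored as reduced luminescence.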
# NS1 function inh: qHTS Assay for Inhibitors of Influenza NS1 Protein Function; AID 2326, 2010; 270,000 compounds, 0.4% hits; Potency, µM (highest dose often 46.1 µM), for inactives: top-dose activity, positive = more growth; calls by dose curve; note: potency is the fitted concentration of half-maximal effect; actives are rising curves; nearly all actives have a fitted effect of over 50% in size
#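 Compounds were scored for reversing the slow growth caused by influenza A NS1 in S. cerevisiae, measured by optical density at 600 nm. Assay medium contained 2% galactose at pH 6.0; NS1-free yeast of the same strain were the positive control.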
# * marks the source's active call; other numbers are inactive results; i = inactive; ? = inconclusive; nt = no result given; [ ] = remark or other dose. Unless noted, calls come from the whole dose curve; as a rule, active = well fitted curve in the direction sought with a large enough effect; inconclusive = small, poorly fitted or top-dose-only effect, or another doubt; inactive = no such curve, though single readings can be large; an effect the other way counts as inactive or inconclusive.
SMILES,Shiga inhibitor,CHX counter,Sm TGR block,Pf growth 96h,Pf growth 48h,NS1 function inh
CC(=O)c1cccc(NCC(=O)Nc2cccc(S(=O)(=O)N3CCCCC3)c2)c1,nt,nt,1.5%,?,?,nt
COCCCNC(=O)Nc1cc(C(=O)NCc2ccc(OC)cc2)ccc1N1CCCC1,nt,nt,-13.7%,nt,nt,nt
O=C(COc1nncc2ccccc12)Nc1ccc(F)c(F)c1,20.5,-4.2,11.3%,?,15.2%,2.7%
N/C(=N\OC(=O)CC1CCCCC1)c1cccnc1,14.2,26.5*,11.9%,?,0.0%,-0.2%
N/C(Cc1ccc(Cl)cc1Cl)=N\OC(=O)c1ccccc1F,74.6*,53.3*,-1.1%,0.0%,35.3%,nt
Cc1ccc(C(=O)CSC2=C(C#N)C(c3ccco3)C3=C(CCCC3=O)N2)cc1 (stereo unspecified),-17.8,18.0*,?,-24.0%,?,15.8%
Cc1cc(-c2ccc(C)c(S(=O)(=O)NCCCN3CCN(c4ccccc4)CC3)c2)on1,-3.6,-3.4,-2.3%,?,?,-5.7%
COc1cccc(C(=O)Nc2nc(-c3ccncc3)cs2)c1,30.8,6.4,-0.4%,-24.0%,30.1%,nt
O=C(NCCc1ccccc1)c1ccc(=O)[nH]c1,56.5*,26.4,-3.1%,32.0%,23.5%,?
Cc1ccc(Cn2cccc(NC(=O)c3ccco3)c2=O)cc1,91.9*,36.9*,?,5.5%[5.75 µM],40.4%,-80.7%
C/C(N)=C(/C#N)C(=O)COC(=O)CC12CC3CC(CC(C3)C1)C2,-3.8,-4.5,-1.8%,nt,?,-16.5%
CCN(CC)c1ccc(/C=N/NC(=O)c2cc(C)nc3ccccc23)cc1,15.4,9.8,21.7%,4.6%,-16.7%,-4.4%
CCC(C)(C)n1nnnc1C(c1ccc2ncccc2c1)N1CCN(c2nc3ccccc3s2)CC1 (stereo unspecified),10.7,11.4,-6.9%,-9.5%,5.22µM*,8.5%
O=C(Nc1ccc(N2CCCC2)cc1)c1cccc(F)c1,145.4*,54.0*,?,-70.6%,-61.9%,-1.0%
CCOc1ccc(C(=O)Nc2ccc(NC(=O)c3ccccc3)c(C)c2)cc1[N+](=O)[O-],-4.6,-1.4,4.4%,0.208µM*,12.1%,11.9%
O=C(NCC(=O)N(c1cccnc1)C(C(=O)NC1CCCCC1)c1ccccc1F)c1ccco1 (stereo unspecified),35.2,20.5,5.5%,-20.6%,-6.6%,10.4%
CCOc1cc(N2CCOCC2)c(OCC)cc1NC(=O)Cc1ccc(OC)c(OC)c1,26.4,2.0,-1.2%,180.5%,9.28µM*,1.7%
N/C(=N\OC(=O)C1CCCCC1)c1cccnc1,22.5,14.6,0.6%,0.0%,14.4%,4.7%
Cc1ccc(-c2nnc(SCC(=O)Nc3nccs3)n2N)cc1,43.5*,29.9*,0.0%,92.0%,46.7%,6.3%
O=C(O)c1cc(Nc2nc(N3CCOCC3)nc(N3CCOCC3)n2)ccc1Cl,-7.1,-1.1,3.9%,-7.6%,-7.8%,8.8%
CCCOc1ccc(NC(=O)CC2C(=O)N(c3ccc(OCC)cc3)C(=S)N2C2CC2)cc1 (stereo unspecified),2.2,-1.4,?,?,?,4.6%
COC(=O)c1cc(OC)c(OC)cc1NC(=O)CN1CCCCC1,-8.3,-1.6,-1.7%,7.4%,-2.9%,2.1%
COc1ccc(C2(CNC(=O)c3ccc(OC)c([N+](=O)[O-])c3)CCOCC2)cc1OC,-16.1,-3.4,-0.4%,2.33µM*,-7.9%,3.4%
O=C(NC(=S)Nc1ccc2c(c1)OCO2)c1ccc(Cl)cc1,107.9*,76.4*,-18.2%,89.9%,239.0%,-1.0%
O=C(CNc1ccccc1)N/N=C/c1c(O)ccc2ccccc12,-4.4,14.2,-2.1%,407.2%,?,3.4%
SMILES,Shiga inhibitor,CHX counter,Sm TGR block,Pf growth 96h,Pf growth 48h,NS1 function inh
CCCCOc1ccc(C2C3CN(C(=O)OCC)CC=C3C(C#N)=C(N)C2(C#N)C#N)cc1OC (stereo unspecified),2.8,7.0,0.0%,nt,11.7µM*,-34.1%
CC(C)COc1ccc(C(=O)Nc2ccc(NC(=O)c3ccco3)cc2)cc1,-6.8,0.2,5.8%,-1.6%,13.0%,6.3%
CC1(C)C2CCC1(CS(=O)(=O)NCc1ccc(Cl)cc1Cl)C(=O)C2 (stereo unspecified),-4.4,-2.7,11.6%,0.8%,7.9%,-22.4%
Cc1cc2c(c(=O)o1)C(c1ccc([N+](=O)[O-])o1)C(C#N)=C(N)O2 (stereo unspecified),-1.9,2.2,14.1µM*,9.2%,1.8%,9.2%
CC(=O)c1c(O)cc(C)n(Nc2nc(C)cc(C)n2)c1=O,28.0,12.6,5.7%,?,11.7µM*,-82.7%
CCNC(=O)NC1(C(=O)Nc2ccc3c(c2)CCC3)CCCCC1,-9.1,-2.3,?,2.94µM*,1.1%,-1.8%
NC(=[SH+])N=N/C=C1/C=CC=CN1.O=S(=O)(O)O.[Fe],nt,nt,nt,nt,nt,5.2%
CCOC(=O)N1CCN(C(=O)COC(=O)CSc2ccc([N+](=O)[O-])cc2)CC1,nt,nt,1.4%,20.9%,6.6%,nt
N=C(c1cccc([N+](=O)[O-])c1)N1CCCCC1,28.1,-1.9,-0.6%[57.1 µM],?,-1.0%,1.3%
COc1ccc(C)cc1S(=O)(=O)N(C)CC(=O)NC1CCCCC1,-13.3,-2.5,-3.4%,nt,5.2%,-11.5%
COC(=O)CN(n1cnnc1)S(=O)(=O)c1ccccc1,-15.9,9.0,0.8%,11.7µM*,8.6%,?
COc1ccc(NC(=O)COC(=O)c2cc(=O)c3ccccc3o2)cc1OC,nt,nt,4.1%,18.7%,18.9%,nt
COc1ccc(OCC(=O)Nn2c(-c3ccc(C)cc3)nc3ccccc3c2=O)cc1,-19.5,-3.8,2.0%,-7.3%,26.7%,9.2%
CCN(Cc1ccc(OC)c(COC)c1)CC1CCCN(CCc2cccc(F)c2)C1 (stereo unspecified),3.4,2.9,5.4%,?,10.4µM*,6.3%
O=C(c1cccs1)N1CCCc2cc(NS(=O)(=O)c3ccc(F)cc3)ccc21,nt,nt,1.5%,nt,nt,nt
COCCN1CCN(C(=O)c2ccc3oc(CCCc4ccccc4)nc3c2)CC1,111.8*,22.9*,2.3%,-12.7%,48.4%,-11.4%
Cc1cc(C)n2nc(C(=O)NNC(=O)c3ccc(Cl)cc3)nc2n1,33.7*,30.7*,9.3%,70.9%,40.9%,7.3%
CCOc1ccc(CSC(=N)N)cc1Cl,-2.2,-2.9,-0.2%,?,?,2.1%
O=C(SCC(O)C(O)CS)c1cccs1 (stereo unspecified),2.9,1.0,-27.9%,-25.0%,?,5.3%
Cc1[nH]c(=O)[nH]c(=O)c1/C=N/NC(=O)[C@@H](N)CC(C)C,29.7,16.3*,?,?,5.22µM*,0.4%
O=C(Nc1ccc2oc(-c3ccccc3F)nc2c1)c1ccccc1F,48.0*,30.1*,-11.1%,-15.8%,73.2%,-22.2%
Cc1cccc(N(C(=O)CNC(=O)c2ccco2)C(C(=O)NC2CCCC2)c2cccnc2)c1 (stereo unspecified),2.0,-3.8,0.0%,4.15µM*,13.8%,-9.7%
CC(C)CC(=O)N1CCN(Cc2cccc(F)c2)CC1,-11.2,-1.6,12.1%,?,33.7%,0.1%
COc1ccc(C(=O)NC(=S)Nc2cc3oc4ccccc4c3cc2OC)cc1,9.4,4.5,-22.2%,47.0%,6.8%,21.7%

# Compound activity deposited in PubChem by National Center for Advancing Translational Sciences (NCATS).
